# Source: PubChem BioAssay (National Center for Advancing Translational Sciences (NCATS))
# Rows were chosen to be rich in hits. Some 1.2% of all compounds tested hit in one or more screens of this group.
# TSHR antagonist – antagonists of human thyroid stimulating hormone receptor; P16473; TSHR-expressing cells, TSH-stimulated cAMP HTRF, 2 h; hits give low values; activity change, negative = inhibition, % at 11.5 µM; 0.2% of 330,000 active; AID 504810;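 active = activity change below a set negative limit, meaning inhibition stronger than a set level, cut at about -70% in these data; inconclusive = activity change between two set negative limits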; note: % is set by controls: 0 for no effect and ±100 for the full control effect
# Target sequence (P16473 whole entry, looked up): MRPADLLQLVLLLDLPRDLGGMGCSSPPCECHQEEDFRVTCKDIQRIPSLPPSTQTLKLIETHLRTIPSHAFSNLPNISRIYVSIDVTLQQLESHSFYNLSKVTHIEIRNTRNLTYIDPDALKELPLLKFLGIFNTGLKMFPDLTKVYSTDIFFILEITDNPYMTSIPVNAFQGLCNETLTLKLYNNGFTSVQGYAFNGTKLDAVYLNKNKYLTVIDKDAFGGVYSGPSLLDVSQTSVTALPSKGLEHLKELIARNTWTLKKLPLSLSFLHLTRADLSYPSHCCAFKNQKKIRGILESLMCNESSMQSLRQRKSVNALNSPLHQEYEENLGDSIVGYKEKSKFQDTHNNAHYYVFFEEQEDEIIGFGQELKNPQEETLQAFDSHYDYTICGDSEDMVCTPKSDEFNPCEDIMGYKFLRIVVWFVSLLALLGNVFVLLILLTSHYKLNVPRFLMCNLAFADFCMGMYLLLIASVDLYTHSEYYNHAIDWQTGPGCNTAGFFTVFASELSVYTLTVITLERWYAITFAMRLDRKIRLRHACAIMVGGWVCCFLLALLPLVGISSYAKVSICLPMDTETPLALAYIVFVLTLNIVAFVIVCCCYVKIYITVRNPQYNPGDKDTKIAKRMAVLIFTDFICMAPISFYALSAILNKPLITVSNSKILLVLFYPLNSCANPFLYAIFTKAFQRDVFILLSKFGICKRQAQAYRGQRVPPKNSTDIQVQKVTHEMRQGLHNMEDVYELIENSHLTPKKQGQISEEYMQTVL
#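 Antagonism was scored as loss of TSH-driven cAMP in TSHR cells, stimulated with 4nM TSH (EC80) for 2 hours at 37 deg C and detected by homogeneous HTRF competition immunoassay.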
# Apoferritin bind – candidate novel general anesthetic via apoferritin binding; Potency, µM (titrated, usually from 77.5 µM), for the others: at the highest dose activity change, negative = displacement, usual class: inhibitors; apoferritin/1-aminoanthracene competitive binding, fluorescence; 0.074% of 350,000 active; P02791; AID 485281; note: potency is the fitted concentration of half-maximal effect; % is set by controls: 0 for no effect and ±100 for the full control effect; nearly all actives have a fitted effect of over 20% in size
#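 Horse-spleen apoferritin (10 uM) in 50% saturated 1-aminoanthracene in PBS was incubated 10 min at room temperature with compound. Fluorescence (ex 380, em 535 nm) was normalized to free and bound 1-AMA, with concentration-response fitted by a four-parameter Hill equation.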
# S-ASM inh – inhibitors of human secretory acid sphingomyelinase; placental ASM, HMU-PC fluorogenic substrate, 60 min; Potency, µM (series often up to 57.5 µM), for inactives: at the highest dose activity change, negative = inhibition, usual class: inhibitors; 0.006% of 340,000 active; AID 504937; note: potency is the fitted concentration of half-maximal effect
#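 Steps: dispense placental human ASM, pin compound, wait 10 min at room temperature, add HMU-PC0 substrate at 9 uM final, incubate 60 min at 37 °C, add stop solution raising pH to 10, read fluorescence.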
# BRCA1 expr act – activators of BRCA1 expression | MCF7-BRCA1-FFLuc reporter, luminescence, 48 h; response scale: scaled: vehicle 0%, 10 µM genistein 100% | Potency, µM (doses to about 46.1 µM), inactives show at the highest dose activation, hits mostly activators | 1.1% of 380,000 active; note: potency is the fitted concentration of half-maximal effect; nearly all actives have a fitted effect of over 80% in size
#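 Reporter cells (MCF7, BRCA1 promoter-firefly luciferase) received library compounds across a concentration series for 48 h. End-point luminescence was measured and concentration-effect curves derived after normalization.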
# TSG101-PTAP inh – blocks PTAP/TSG101 interaction to inhibit HIV-1 budding | Q99816 | Fluorescence polarization, FITC-PTAP peptide / Tsg101 binding | Potency, µM (series often up to 115 µM), for the others: at the highest dose activity change, negative = inhibition, most hits filed as inhibitors | 340,000 tested, under 10 active; active = well fitted inhibition curve with a large enough effect in the main read-out, with a control signal flat, not every such curve was filed as active; inconclusive = small, poorly fitted or top-dose-only effect, or effect the other way, or a change in a side signal; inactive = no such curve, though single readings can be large or run the other way; note: potency is the fitted concentration of half-maximal effect; % of control where 0% means no effect
#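 FP read-out: FITC-PTAP peptide, 50 nM final, binding Tsg101 binding domain, 10 uM final; 20 min, r.t.; 10 mM HEPES pH 7.5, 0.15 M NaCl, 0.01% Tween 20, 3 mM EDTA, 0.1 mM TCEP.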
# Active calls of the source: *; ? = inconclusive; . = no result given; [ ] = remark or other dose. Unless noted, calls come from the whole dose curve; as a rule, active = well fitted curve in the direction sought with a large enough effect; inconclusive = small, poorly fitted or top-dose-only effect, or another doubt; inactive = no such curve, though single readings can be large; an effect the other way counts as inactive or inconclusive.
SMILES,TSHR antagonist,Apoferritin bind,S-ASM inh,BRCA1 expr act,TSG101-PTAP inh
CCCOc1ccc(CNC(=O)CCCN2C(=O)CSc3c2c(C)nn3-c2ccccc2)cc1,.,0%,.,-14%,.
Cc1cc(/C=C2/C(=O)N(C)C(=S)N2C)c(C)n1C1CC1,5,-15%,-9%,11µM*,0%
CCOc1ccc(-n2c(SCC(=O)Nc3cc(C)on3)nc3c(c2=O)SCC3)cc1,-85*,-14%,4%,-16%,-2%
O=C(O)CCC(=O)Nc1nnc(C(F)(F)F)s1,1,-5%,3%,-11%,-1%
Cc1cn(CCC(=O)Nc2ccc(N3CCOCC3)cc2)c2ccccc12,4,-1%,5%,10µM*,-2%
CN(C)/[N+]([O-])=N/Oc1ccc([N+](=O)[O-])cc1C(F)(F)F,.,.,.,20%,.
COCCNc1oc(-c2ccc(C)cc2)nc1C#N,5,-6%,9%,?,-1%
CCOC(=O)N/N=C\C=C\c1ccc2c(c1)OCO2,11,-2%,5%,4.5µM*,-2%
COc1ccc(C(=O)Nc2cnc(NC(=O)c3cccs3)cc2C)cc1,-35,-7%,6%,7.1µM*,-7%
Cc1cc(C(=O)Nc2ccc3[nH]ccc3c2)no1,-4,-4%,3%,6.3µM*,1%
OCC1O[C@H]([S-])[C@H](O)[C@@H](O)[C@@H]1O.[Au+] (stereo not given in full),-18,.,.,.,.
C[C@H]1COC(=O)O1,.,-9%,.,.,.
O=C(NCCCCN1CCOCC1)c1cc2ccccc2o1,.,0%,.,.,.
COc1ccc(-c2csc(N(C)C(=O)c3ccco3)n2)cc1,-6,-10%,0%,7.1µM*,1%
COc1ccc(NC(=S)Nc2ccccn2)cc1,20,-1%,0%,4µM*,-1%
CC(C)c1nnc(NC(=O)c2nc(S(=O)(=O)Cc3ccc(F)cc3)ncc2Cl)s1,-75*,-1%,7%,-31%,0%
O=C(NCc1ccco1)c1cc2c(s1)CCCCC2,7,-3%,-1%,11µM*,-9%
CC(C(=O)c1ccccc1)[n+]1ccc(Cl)c2ccc(Cl)cc21 (stereo not given),.,.,.,-1%,.
CC(CCC(C)C(C)(C)C)[C@@H]1CC[C@H]2C3C[C@H](OS(O)(=S)=S)[C@H]4C[C@H](OS(O)(=S)=S)[C@@H](OS(O)(=S)=S)C[C@]4(C)[C@H]3CC[C@]12C (stereo not given in full) (tested in a mixture with another compound),-83*,.,?,-15%,?
CCOC(=O)N/N=C\c1ccccc1OC/C=C/c1ccccc1,-3,-18%,-11%,4µM*,-3%
CC1CCN(C(=O)CSc2nnc3c(n2)[nH]c2ccc(F)cc23)CC1,5,0%,0%,-21%,-7%
Cn1nnc2c(N3CCN(Cc4ccccc4)CC3)ncnc21,.,.,.,24%,.
COC(=O)c1ccc(-c2ccc(Cl)cc2)nc1C,-4,?,2%,2µM*,-4%
O=C(c1cccc([N+](=O)[O-])c1)n1nc(-c2ccccc2)nc1NCc1ccccc1,1,-10%,-4%,10µM*,-5%
O=C(CNC(=O)C1CCCCC1)OCC(=O)c1ccc2c(c1)CCC2,.,.,.,5%,.
SMILES,TSHR antagonist,Apoferritin bind,S-ASM inh,BRCA1 expr act,TSG101-PTAP inh
CCc1nnc(NC(=O)c2nc(S(=O)(=O)Cc3cccc(C)c3)ncc2Cl)s1,-32,4%,-6%,-40%,2%
Cc1nc(Sc2nnnn2C2CC2)c2c(-c3ccccc3)csc2n1,.,.,.,26%,.
C/C(NC(=O)c1ccccc1F)=C1\C(=O)C[C@@H]2[C@H]1C2(C)C,-12,?,-4%,11µM*,1%
O[C@@H]1COC2[C@@H](O)CO[C@@H]21 (stereo not given in full),.,5%,.,.,.
CCN(CC)c1ccc(/C=N/N2CCN(Cc3ccccc3)CC2)c(O)c1,2,-4%,8%,-30%,2%
O=C(CSc1ccccc1)Nc1nccs1,-3,?,5%,20%,1%
NCCCCCCNc1nc2c(N)ncnc2n1[C@@H]1O[C@@H]2COP(=O)(O)O[C@H]2[C@H]1O,.,0%,.,.,.
Nc1nc(=S)[nH]c2n[nH]nc12,.,.,.,-12%,.
O=C(CSc1ncccn1)NC(=O)Nc1ccc2c(c1)OCCO2,4,-21%,3%,13µM*,-2%
COc1ccc(NC(=O)Nc2ccc(F)c(Cl)c2)cc1,-5,-2%,-3%,?,1%
COc1cc(OC)cc(C(=O)NC2=NCCS2)c1,12,-14%,1%,44%,-9%
Cc1cc(NC(=O)c2cc(C3CC3)on2)no1,-1,-13%,3%,6.3µM*,-6%
O=C(COc1cccc(Cl)c1Cl)Nc1ccc2c(c1)CCC2,23,5%,-1%,-6%,-1%
O=C(NC1CCCC1)c1cc2cc(Br)ccc2o1,-19,-3%,-2%,3.2µM*,-1%
O=C(Nc1ccc2c(c1)oc1ccccc12)N1CCOCC1,-8,?,0%,6.3µM*,-3%
NC(CC(=O)Nc1ccc(Oc2cc(F)c(F)cc2Br)cc1)C(=O)O (stereo not given),.,-16%,.,.,.
CN(C)C(=O)COc1ccccc1C(=O)OCC(=O)Nc1ccc(Oc2ccc(Br)cc2)cc1,.,.,.,11%,.
O=C(Nc1ncnc2nc[nH]c12)c1ccccc1,.,.,.,12%,.
C/C(=N\Nc1nncc2ccccc12)c1ccc(C(C)(C)C)cc1,19,-1%,-11%,2.5µM*,0%
Cc1nc(N)nc(N/N=C/c2ccccc2)n1,-3,6%,3%,32%,-7%
COc1ccc(Br)cc1/C=N/NC(=O)CN1CCCCC1,-122*,-2%,0%,-5%,-1%
COc1ccc(C(=O)NC2=NCCS2)cc1,0,-1%,1%,3.2µM*,2%
CSCC[C@H](NC(=O)[C@@H](NC(=O)[C@H](CCC(=O)O)NC(=O)[C@H](CCSC)NC(=O)[C@H](CC(N)=O)NC(=O)[C@H](CCC(=O)O)NC(=O)[C@H](CC(N)=O)NC(=O)[C@H](CO)NC(=O)[C@H](C)N)[C@@H](C)O)C(=O)O,.,12%,.,.,.
CN(N=O)c1ccc(/C=C/c2ccnc3ccccc23)cc1,.,.,.,46%,.
CCCn1c(-c2ccc(F)cc2)nc2c(NCCN(C(C)C)C(C)C)nc(C)nc21,.,-10%,.,.,.
CCC(C)[C@@H](NC(=O)OC(C)(C)C)c1nnc(S(=O)(=O)Cc2cccc(C)c2)o1 (stereo not given in full),-72*,?,-1%,-87%,2%
Cc1c(C(=O)N2CCN(C)CC2)oc2ccc(Br)cc12,8,-5%,-4%,13µM*,-8%
O=C(Nc1ccon1)c1cc2c(s1)CCCCCC2,-8,-12%,-3%,10µM*,-1%
COc1ccc(-c2nc3sc(CCNC(=O)Cc4ccccc4)c(C)n3n2)cc1,.,32%,.,.,.
CCOC(=O)C1=C(C)NC(C)=C(C(=O)OCC)C1c1c(F)c(F)c(F)c(F)c1F,-16,.,.,.,.
